# Data reported in the supplement of paper PMC8728848.
# This is one part of a sample in which the strongest signals are shown more often than they occur.
# B1: PX14343H-pdi-506-26-506 (Parabacteroides distasonis) (protein)
# chain: QPTGTMTTDSKLTSKESALALTNSAYLKNTVFNKMTPGWGCNTILLLEYMTGKATSENSQSNYKDFQDLLVSDRSLYIEDWWQDCYAGIANCNLALQKLGEFENLDASLVNGYMAEVKFMRALYYFYLVRIFGDVPKITTVQSELGELQVSRAPVKEIYDEIIIPDLLEAEQSDLAFSDHTGRVSMGAVKALLADVYLTYAGYPLQGGKSYYAESAKRSLEVIKSNEYTLFTDYESLRLPSQNNKGEFIYQVQFSLNKRHNESVRIFLPSRSGISAYDLEYGSLIPTKEFVESFEKGDKRTEEKQYFFTNYKGHPSKFSPGAAELEFMDLNGYYIYKFFDQVAVDNTAKSDLNWSVYRYTDVLLMYAEAQVNADGTPNQQSIDIVNQIRGRAGLAPFKQTNASAFLEEVWDQRYFDLCYENKMWFDMLRTRKIRDDKSGEYVDFIGYKTNWGKVYTETQLLFPIPLSERQANPNLTQNQGY
# Columns and labels:
# Test in all cases: glycan array binding signal (z-score within array); higher = stronger binding
# Conditions in all cases: glycan notation: IUPAC condensed, linker removed
# [1] = biological target: Fuc(a1-2)Gal(b1-3)GalNAc
# Summary of the method: (§1)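 The binding signal is a Z-score computed within each array. Data were drawn from 3228 arrays in the Consortium for Functional Glycomics database, restricted to those with a known protein sequence. Scores were averaged over arrays of the same protein sequence at different concentrations or buffers, and over linkers, and negative values can be taken as non-binding.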
# [2] = biological target: Fuc(a1-2)Gal(b1-3)GalNAc(b1-3)Gal
# Summary of the method: as §1
# [3] = biological target: Fuc(a1-2)Gal(b1-3)GlcNAc(b1-3)[Neu5Ac(a2-6)Gal(b1-4)GlcNAc(b1-6)]Gal(b1-4)Glc
# Summary of the method: as §1
# [4] = biological target: Fuc(a1-2)Gal(b1-3)[Fuc(a1-4)]GlcNAc(b1-2)Man(a1-3)[Fuc(a1-2)Gal(b1-3)[Fuc(a1-4)]GlcNAc(b1-2)Man(a1-3)]Man(b1-4)GlcNAc(b1-4)GlcNAc
# Summary of the method: as §1
# [5] = biological target: Fuc(a1-2)Gal(b1-4)GlcNAc(b1-2)Man(a1-3)[Fuc(a1-2)Gal(b1-4)GlcNAc(b1-2)Man(a1-6)]Man(b1-4)GlcNAc(b1-4)GlcNAc
# Summary of the method: as §1
# [6] = biological target: Fuc(a1-2)Gal(b1-4)[Fuc(a1-3)]GlcNAc(b1-3)[Neu5Ac(a2-6)Gal(b1-4)GlcNAc(b1-6)]Gal(b1-4)Glc
# Summary of the method: as §1
# [7] = biological target: Fuc(a1-2)[Gal(a1-3)]Gal(b1-3)GlcNAc(b1-6)GalNAc
# Summary of the method: as §1
# [8] = biological target: Fuc(a1-2)[Gal(a1-3)]Gal(b1-4)GlcNAc(b1-2)Man
# Summary of the method: as §1
# [9] = biological target: Fuc(a1-2)[Gal(a1-3)]Gal(b1-4)GlcNAc(b1-6)GalNAc
# Summary of the method: as §1
# [10] = biological target: Fuc(a1-2)[GalNAc(a1-3)]Gal(b1-3)GlcNAc(b1-2)Man(a1-3)[Fuc(a1-2)[GalNAc(a1-3)]Gal(b1-3)GlcNAc(b1-2)Man(a1-6)]Man(b1-4)GlcNAc(b1-4)[Fuc(a1-6)]GlcNAc
# Summary of the method: as §1
# [11] = biological target: Fuc(a1-2)[GalNAc(a1-3)]Gal(b1-4)GlcNAc
# Summary of the method: as §1
# [12] = biological target: Fuc(a1-2)[GalNAc(a1-3)]Gal(b1-4)GlcNAc(b1-2)Man
# Summary of the method: as §1
# [13] = biological target: Fuc(a1-2)[GalNAc(a1-3)]Gal(b1-4)GlcNAc(b1-2)Man(a1-3)[Fuc(a1-2)[GalNAc(a1-3)]Gal(b1-4)GlcNAc(b1-2)Man(a1-6)]Man(b1-4)GlcNAc(b1-4)GlcNAc
# Summary of the method: as §1
# [14] = biological target: Fuc(a1-2)[GalNAc(a1-3)]Gal(b1-4)GlcNAc(b1-3)GalNAc
# Summary of the method: as §1
# [15] = biological target: Fuc(a1-3)[Gal(b1-4)]GlcNAc(b1-2)Man(a1-3)[Fuc(a1-3)[Gal(b1-4)]GlcNAc(b1-2)Man(a1-6)]Man(b1-4)GlcNAc(b1-4)[Fuc(a1-6)]GlcNAc
# Summary of the method: as §1
# [16] = biological target: Fuc(a1-3)[Gal3S(b1-4)]GlcNAc6S
# Summary of the method: as §1
# [17] = biological target: Gal(a1-3)Gal(b1-3)GlcNAc(b1-2)Man(a1-3)[Gal(a1-3)Gal(b1-3)GlcNAc(b1-2)Man(a1-6)]Man(b1-4)GlcNAc(b1-4)GlcNAc
# Summary of the method: as §1
# [18] = biological target: Gal(a1-3)Gal(b1-4)GlcNAc(b1-2)Man(a1-3)[Gal(a1-3)Gal(b1-4)GlcNAc(b1-2)Man(a1-6)]Man(b1-4)GlcNAc(b1-4)GlcNAc
# Summary of the method: as §1
# [19] = biological target: Gal(a1-4)Gal(b1-4)GlcNAc(b1-2)Man(a1-3)[Gal(a1-4)Gal(b1-4)GlcNAc(b1-2)Man(a1-6)]Man(b1-4)GlcNAc(b1-4)GlcNAc
# Summary of the method: as §1
# [20] = biological target: Gal(b1-2)Gal
# Summary of the method: as §1
# [21] = biological target: Gal(b1-3)GlcNAc(b1-2)Man(a1-3)[Gal(b1-3)GlcNAc(b1-2)Man(a1-6)]Man(b1-4)GlcNAc(b1-4)[Fuc(a1-6)]GlcNAc
# Summary of the method: as §1
# [22] = biological target: Gal(b1-3)GlcNAc(b1-3)Gal(b1-4)GlcNAc(b1-3)Gal(b1-4)GlcNAc(b1-2)[Gal(b1-3)GlcNAc(b1-3)Gal(b1-4)GlcNAc(b1-3)Gal(b1-4)GlcNAc(b1-6)]Man(a1-6)[Gal(b1-3)GlcNAc(b1-3)Gal(b1-4)GlcNAc(b1-3)Gal(b1-4)GlcNAc(b1-2)Man(a1-3)]Man(b1-4)GlcNAc(b1-4)[Fuc(a1-6)]GlcNAc
# Summary of the method: as §1
# [23] = biological target: Gal(b1-3)[Fuc(a1-4)]GlcNAc(b1-2)Man
# Summary of the method: as §1
# [24] = biological target: Gal(b1-3)[Neu5Ac(b2-6)]GalNAc
# Summary of the method: as §1
# [25] = biological target: Gal(b1-4)Gal
# Summary of the method: as §1
# [26] = biological target: Gal(b1-4)GlcNAc(b1-2)Man(a1-6)[Man(a1-3)]Man(b1-4)GlcNAc(b1-4)GlcNAc
# Summary of the method: as §1
# [27] = biological target: Gal(b1-4)GlcNAc(b1-2)[Gal(b1-4)GlcNAc(b1-4)]Man(a1-3)[Gal(b1-4)GlcNAc(b1-2)Man(a1-6)]Man(b1-4)GlcNAc(b1-4)GlcNAc
# Summary of the method: as §1
# [28] = biological target: Gal(b1-4)GlcNAc(b1-2)[Gal(b1-4)GlcNAc(b1-4)]Man(a1-3)[Gal(b1-4)GlcNAc(b1-2)[Gal(b1-4)GlcNAc(b1-6)]Man(a1-6)]Man(b1-4)GlcNAc(b1-4)GlcNAc
# Summary of the method: as §1
# [29] = biological target: Gal(b1-4)GlcNAc(b1-2)[Gal(b1-4)GlcNAc(b1-6)]Man(a1-6)[Gal(b1-4)GlcNAc(b1-2)Man(a1-3)]Man(b1-4)GlcNAc(b1-4)[Fuc(a1-6)]GlcNAc
# Summary of the method: as §1
# [30] = biological target: Gal(b1-4)GlcNAc(b1-3)Gal(b1-3)GlcNAc
# Summary of the method: as §1
binder,measurement,setting,value
B1,glycan array binding signal (z-score),[1],-0.509
same,glycan array binding signal (z-score),[2],-0.373
same,glycan array binding signal (z-score),[3],-0.402
same,glycan array binding signal (z-score),[4],-0.174
same,glycan array binding signal (z-score),[5],3.11
same,glycan array binding signal (z-score),[6],-0.392
same,glycan array binding signal (z-score),[7],-0.255
same,glycan array binding signal (z-score),[8],-0.394
same,glycan array binding signal (z-score),[9],-0.381
same,glycan array binding signal (z-score),[10],-0.391
same,glycan array binding signal (z-score),[11],-0.526
same,glycan array binding signal (z-score),[12],-0.523
same,glycan array binding signal (z-score),[13],4.7
same,glycan array binding signal (z-score),[14],-0.4
same,glycan array binding signal (z-score),[15],2.77
same,glycan array binding signal (z-score),[16],-0.299
same,glycan array binding signal (z-score),[17],3.96
same,glycan array binding signal (z-score),[18],6.89
same,glycan array binding signal (z-score),[19],0.705
same,glycan array binding signal (z-score),[20],-0.367
same,glycan array binding signal (z-score),[21],0.737
same,glycan array binding signal (z-score),[22],3.2
same,glycan array binding signal (z-score),[23],-0.12
same,glycan array binding signal (z-score),[24],-0.512
same,glycan array binding signal (z-score),[25],1.08
same,glycan array binding signal (z-score),[26],5.33
same,glycan array binding signal (z-score),[27],0.486
same,glycan array binding signal (z-score),[28],-0.221
same,glycan array binding signal (z-score),[29],0.886
same,glycan array binding signal (z-score),[30],-0.366
